From PubChem BioAssay (NCATS) come the findings set out here.

Results filed as inconclusive are left out. Active and inactive are the calls of the source. Calls follow the shape of the full dose curve.

This assay deals with Vitamin D3 receptor (Homo sapiens) (UniProt P11473). In words: qHTS assay for small molecule agonists of vitamin D receptor signaling (AID 588543). The note with it: HEK293T VDR-UAS-bla, beta-lactamase ratio, 16 h; series mostly up to 76.8 µM. From the text: NIH Chemical Genomics Center [NCGC]
Sequence of Vitamin D3 receptor (Homo sapiens) (P11473 whole entry, looked up): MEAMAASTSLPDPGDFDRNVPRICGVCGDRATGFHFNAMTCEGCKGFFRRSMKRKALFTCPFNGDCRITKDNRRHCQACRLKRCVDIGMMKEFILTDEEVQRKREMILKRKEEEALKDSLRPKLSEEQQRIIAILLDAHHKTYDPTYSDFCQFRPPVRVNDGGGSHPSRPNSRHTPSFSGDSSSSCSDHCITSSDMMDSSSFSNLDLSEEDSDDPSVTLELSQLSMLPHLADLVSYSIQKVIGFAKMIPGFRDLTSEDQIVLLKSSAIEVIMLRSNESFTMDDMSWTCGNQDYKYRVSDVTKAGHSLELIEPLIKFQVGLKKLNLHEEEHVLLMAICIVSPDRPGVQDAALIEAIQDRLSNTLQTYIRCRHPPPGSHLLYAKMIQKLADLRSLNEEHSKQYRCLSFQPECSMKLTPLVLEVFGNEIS
U.S. Environmental Protection Agency [EPA]
National Institutes of Environmental Health Sciences [NIEHS]
National Toxicology Program [NTP]
The Vitamin D receptor (VDR) is a member of nuclear hormone receptor superfamily and it plays a critical role in calcium homeostasis and bone metabolism. It plays a role in inducing cell differentiation, inhibiting cell growth and in thrombogenicity. So, VDR that mediates these effects represents a pharmacological target in prevention and treatment of hyperproliferative malignancies, such as cancer and psoriasis, cardiovascular, immunological, inflammatory and renal diseases etc.
NCGC Assay Protocol Summary
Using a beta-lactamase reporter-gene under control of Vitamin D receptor (VDR) response element, a cell-based assay [GeneBLAzer (VDR -UAS-bla assay developed by Invitrogen] was used to measure VDR ligands signaling. GeneBLAzer VDR -UAS-bla HEK293T cells were used with assay medium containing 2% charcoal-stripped FBS. The assay was performed in clear bottom black Greiner 1536-well plates. 1-alpha,25-Dihydroxy vitaminD3 was used as a positive control in the screen. Library compounds were measured for their ability to stimulate the reporter gene activity. Compounds were screened in a titration series in 1536-well format. The fluorescence intensity (405 nm excitation, 460/530 nm emission) was measured using an EnVision plate reader. Data was normalized relative to 1-alpha,25-Dihydroxy vitaminD3 control (50 nM, 100%) and DMSO only wells (basal, 0%). Concentration-response titration points for each compound were fitted to the Hill equation yielding concentrations of half-maximal stimulation (EC50) and maximal response (efficacy) values.
qHTS protocol for VDR beta-lactamase assay in agonist mode
[Step] [Parameter] [Value] [Description]
1. Reagent; 6 uL; 2000 cells/well
2. Incubation; 37 C for 5 hrs
4. Controls (1-alpha,25-Dihydroxy vitaminD3); 23 nL,
- Final concentrations of 50 nM and 15 nM in two columns
5. Incubation; 37 C for 16 hrs
6. Detection reagent; 1 uL of CCF4-dye
7. Incubation; RT for 2 hrs
8. Detection; Fluorescence; Envision plate reader
Regarding `O=C(NC(=O)c1c(F)cccc1F)Nc1cc(Cl)c(OC(F)(F)C(F)C(F)(F)F)cc1Cl` (centres undefined), the result was inactive.

In the case of `COP(=O)(OC)C(O)C(Cl)(Cl)Cl` (centres undefined), the result was inactive.

Turning to `Cc1ccc(N=CN(C)C=Nc2ccc(C)cc2C)c(C)c1`, the outcome was inactive.

In the case of `CCCCCCCCCCCC[N+](C)(C)CCOc1ccccc1`, the result was inactive.

In the case of `CCCCCCCCC(=O)NCc1ccc(O)c(OC)c1`, the outcome was inactive.

Turning to `O=c1n(Cl)c(=O)n(Cl)c(=O)n1Cl`, the outcome was inactive.

With `CCC(=O)O[C@H]1CC[C@H]2[C@@H]3CCC4=CC(=O)CC[C@]4(C)[C@H]3CC[C@]12C`, the outcome was inactive.

With `CC[n+]1c(-c2ccccc2)c2cc(N)ccc2c2ccc(N)cc21`, the outcome was inactive.

As to `CNC(=O)Oc1cccc2ccccc12`, the outcome was inactive.

Turning to `C=CCOC(Cn1ccnc1)c1ccc(Cl)cc1Cl` (centres undefined), the outcome was inactive.

For the compound `COCC(=O)N(c1c(C)cccc1C)C(C)C(=O)OC` (centres undefined), the result was inactive.

With `CCNc1nc(Cl)nc(NCC)n1`, the result was inactive.

In the case of `CN(C)C(=S)SSC(=S)N(C)C`, the result was inactive.

With `C[C@H]1C(=O)O[C@@H]2CCN3CC=C(COC(=O)[C@](C)(O)[C@]1(C)O)[C@H]23`, the outcome was inactive.
